Reference: PubChem BioAssay (EPA / NIEHS)
Several values for one entry are separate records, joined by “and”; a condition that tells them apart may be missing. Equal entries are not always repeated. Some structures have more than one record in an assay (separate samples or runs), and their calls can disagree. Activity calls are given as the source filed them. How the source made its calls: active means hit-call score of the fitted dose curve at least 0.9, where 1 is the maximum; inactive means score below 0.9.

Assay: ATG_VDRE_CIS: Attagene CIS-FACTORIAL HepG2 Assay for human Vitamin D Receptor Element (VDRE) (AID 2282968)
Conditions: HepG2 VDRE cis-reporter transcription, actives raise or lower the signal
Protocol: ATG_CIS is a cell-based, multiplexed-readout assay that uses HepG2, a human liver cell line, with measurements taken at 24 hours after chemical dosing in a 24-well plate.ATG_VDRE_CIS is one of 52 assay component(s) measured or calculated from the ATG_CIS assay. It is designed to make measurements of mRNA induction, a form of inducible reporter, as detected with fluorescence intensity signals by Reverse transcription polymerase chain reaction (RT-PCR) and Capillary electrophoresis technology.Data from the assay component ATG_VDRE_CIS was analyzed into 1 assay endpoint. This assay endpoint, ATG_VDRE_CIS, was analyzed with bidirectional fitting relative to DMSO as the negative control and baseline of activity. Using a type of inducible reporter, measures of mRNA for gain or loss-of-signal activity can be used to understand the reporter gene at the transcription factor-level as they relate to the gene VDR. Furthermore, this assay endpoint can be referred to as a primary readout, because this assay has produced multiple assay endpoints where this one serves a reporter gene function. To generalize the intended target to other relatable targets, this assay endpoint is annotated to the nuclear receptor intended target family, where the subfamily is non-steroidal.
Human liver HepG2 cells are transiently transfected with multiple reporter transcription units (MRTUs) in 6-well plates using FuGene 6 reagent (Roche; 3 ml FuGene/1 mg DNA). The MRTU constructs are regulated by a cis-regulating element (promoter). […] A major difference between the CIS and TRANS system is that in CIS activities of endogenous TFs are measured, whereas the TRANS assay evaluates changes in activities of exogenous, chimeric NR-Gal4 proteins. […] At the end of 24 hour incubation, total RNA was isolated using TriZol reagent (Invitrogen). The isolated RNA is then reverse-transcribed using oligo(dT) primer and Mo-MLV reverse transcriptase (Invitrogen) with DNAse I (Ambion) treatment for 30 min. The one-tenth of the produced cDNA was amplified by PCR using Taq DNA polymerase (Invitrogen) and two reporter sequence-specific primers. The PCR products were fluorescently labeled by primer extension with 6-arboxyfluorescein (6-FAM) 5'-labeled reporter sequence-specific primer (2 min at 95 C, 20 s at 68 C and 10 min at 72 C) and these products were digested with 5U of HpaI (New England Biolabs) for 2h at 37 C. The fragments were purified using Qiaquick PCR columns (Qiagen), analyzed on an ABI 3130xL genetic analyzer (Applied Biosystems) with peak positions identified by using a set of X-rhodamine (ROX)-labeled MapMarker1000 molecular weight standards (BioVentures). The raw capillary electrophoresis data was processed using Attagraph software (Attagene).

| Compound | AC50 | outcome |
| --- | --- | --- |
| CCCCCCCCSC(=O)Oc1cc(Cl)nnc1-c1ccccc1 | 100 µM (active) |  |
| C=CC#N |  | inactive |
| C[C@@H](Oc1ccc(Cl)cc1Cl)C(=O)O |  | inactive |
| ClCC(Cl)CCl |  | inactive |
| O=C(OC1CCCCC1)c1ccccc1C(=O)OC1CCCCC1 | 2.82 µM (active) |  |
| CCCCCCCCC(=O)NCc1ccc(O)c(OC)c1 |  | inactive |
| O=C(Cc1ccccc1)c1ccccc1 |  | inactive |
| O=S(=O)(c1ccc(Cl)cc1)c1ccc(Cl)cc1 | 27.2 µM (active) |  |
| CCCCCCCCc1ccc(O)cc1 | 18.9 µM (active) | inactive |
| C[C@]12CC[C@H](O)CC1=CC[C@@H]1[C@@H]2CC[C@]2(C)C(=O)CC[C@@H]12 |  | inactive |
| CC(=O)C(Cl)C(=O)N(C)C (stereo not given) |  | inactive |
| Oc1cccc2cccnc12 | 67.9 µM (active) | inactive |
| CCC1(c2ccc(N)cc2)CCC(=O)NC1=O (stereo not given) |  | inactive |
| O=[N+]([O-])c1c(Cl)c(Cl)cc(Cl)c1Cl |  | inactive |
| CCOC(=O)/C=C(C)/C=C/C[C@@H](C)CCCC(C)C |  | inactive |
| Cl/C=C\C[N+]12CN3CN(CN(C3)C1)C2 |  | inactive |
| CCSC(C)CC1CC(=O)C(C(CC)=NOC/C=C/Cl)=C(O)C1 (stereo not given) | 11.3 µM (active) |  |
| C=C(C)C(=O)[O][Sn]([CH2]CCC)([CH2]CCC)[CH2]CCC | 0.185 µM (active) |  |
| COc1cc(-c2ccc(N)c(OC)c2)ccc1N | 27.8 µM (active) and 31 µM (active) |  |

| Compound | AC50 | outcome |
| --- | --- | --- |
| CCN(CC)C(=O)Cl |  | inactive |
| CC(C)(c1ccccc1)c1ccc(O)c(C(C)(C)c2ccccc2)c1 | 0.702 µM (active) |  |
| CCCCOCCOC(C)=O |  | inactive |
| CCCCP(CCCC)CCCC |  | inactive |
| Nc1cccc(Cl)c1 |  | inactive |
| O=C1C(Cl)=C(Cl)C(=O)c2ccccc21 |  | inactive |
| N#CCCO |  | inactive |
| Fc1ccc(C2(Cn3cncn3)OC2c2ccccc2Cl)cc1 (stereo not given) | 12.3 µM (active) |  |
| CCOP(=S)(OCC)SCSP(=S)(OCC)OCC | 1.32 µM (active) |  |
| O=C(Cl)c1ccc(Cl)cc1 |  | inactive |
| O=C(NCO)NCO |  | inactive |
| COc1cc2c(cc1OC)[C@@]13CCN4CC5=CCO[C@H]6CC(=O)N2[C@H]1[C@H]6[C@H]5C[C@H]43 |  | inactive |
| CCOP(=S)(OCC)SCCS(=O)(=O)CC |  | inactive |
| CC(=[OH+])/C=C(/C)[O-].CC(=[OH+])/C=C(/C)[O-].CC(=[OH+])/C=C(/C)[O-].[Al] |  | inactive |
| O=[N+]([O-])c1ccc2c3c(cccc13)CC2 | 11.5 µM (active) |  |
| Cl/C=C/Cl |  | inactive |
| CC(C)(C)CC(C)(C)c1ccc(O)cc1 | 3.28 µM (active) and 14.2 µM (active) | inactive |
| CC1(C)CCC(Cc2ccc(Cl)cc2)C1(O)Cn1cncn1 (stereo not given) | 17.7 µM (active) |  |
